Results taken from PubChem BioAssay AID1159580 (chemical genetic matrix, 2015).
In all, about 5,500 compounds went through this assay and about 2,000 (36%) were called active. Not shown: some 18% with an inconclusive outcome. Cut-off read from the data, not from the text of the source: active = normalized growth mostly below about 0.91 (no sharp cut-off); inconclusive = no clear call, values can overlap the other calls; inactive = mostly above about 0.92. Some of the results follow.

Test: chemical genetic growth profiling, strain panel (AID 1159580);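 note: tested at 20 µM; growth read once vehicle control cultures reached saturation at 30 °C; 1 = growth at the plate median or of vehicle wells; lower values mean less growth of the strain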
Details: S. cerevisiae deletion strains, growth OD

Measured: normalized growth

O=c1ccc2cc(OC3OC(CO)C(O)C(O)C3O)c(O)cc2o1 (stereo not drawn)
inactive: locus YAL021C, strain ccr4, hits give low values 0.959 | locus YAL026C, strain drs2, hits give low values 1 | locus YAL030W, strain snc1, hits give low values 0.986 | locus YBL061C, strain skt5, hits give low values 1 | locus YBR009C, strain hhf1, hits give low values 0.995 | locus YBR023C, strain chs3, hits give low values 0.992 | locus YBR171W, strain sec66, hits give low values 1 | locus YBR231C, strain swc5, hits give low values 1.03 | locus YBR279W, strain paf1, hits give low values 0.998 | locus YCL011C, strain gbp2, hits give low values 0.974 | locus YCL016C, strain dcc1, hits give low values 0.979 | locus YCL069W, strain vba3, hits give low values 0.983 | locus YCR088W, strain abp1, hits give low values 0.985 | locus YDL005C, strain med2, hits give low values 0.989 | locus YDL040C, strain nat1, hits give low values 0.991 | locus YDR001C, strain nth1, hits give low values 0.972 | locus YDR069C, strain doa4, hits give low values 0.998 | locus YDR137W, strain rgp1, hits give low values 0.976 | locus YDR159W, strain sac3, hits give low values 1.06 | locus YDR195W, strain ref2 0.973 | locus YDR297W, strain sur2, hits give low values 0.995 | locus YDR334W, strain swr1, hits give low values 0.991 | locus YDR335W, strain msn5, hits give low values 0.991 | locus YDR392W, strain spt3, hits give low values 0.927 | locus YEL003W, strain gim4, hits give low values 1 | locus YEL037C, strain rad23, hits give low values 0.986 | locus YEL061C, strain CIN8 (second series), hits give low values 0.984 | locus YER015W, strain faa2, hits give low values 1 | locus YER016W, strain bim1, hits give low values 0.993 | locus YER111C, strain swi4, hits give low values 1.01 | locus YER155C, strain BEM2 (second series), hits give low values 1.07 | locus YFR010W, strain ubp6, hits give low values 0.997 | locus YGL167C, strain pmr1, hits give low values 0.989 | locus YGL173C, strain kem1, hits give low values 0.998 | locus YGL227W, strain vid30, hits give low values 0.989 | locus YGL240W, strain doc1, hits give low values 1.04 | locus YGL253W, strain hxk2, hits give low values 0.996 | locus YHR013C, strain ard1, hits give low values 0.992 | locus YHR027C, strain rpn1, hits give low values 0.977 | locus YHR030C, strain SLT2, hits give low values 0.985 | locus YHR079C, strain IRE1, hits give low values 0.969 | locus YHR142W, strain chs7, hits give low values 0.959 | locus YJL092W, strain hpr5, hits give low values 0.981 | locus YJL095W, strain BCK1 (second series), hits give low values 0.995 | locus YJL095W, strain BCK1, hits give low values 0.968 | locus YJL115W, strain asf1, hits give low values 0.973 | locus YJL129C, strain trk1, hits give low values 1 | locus YJL154C, strain vps35, hits give low values 0.981 | locus YJL164C, strain tpk1, hits give low values 0.947 | locus YJL166W, strain qcr8, hits give low values 1 | locus YJR066W, strain TOR1, hits give low values 0.919 | locus YKL160W, strain elf1, hits give low values 0.966 | locus YKR026C, strain gcn3, hits give low values 1 | locus YKR091W, strain srl3, hits give low values 0.989 | locus YLL001W, strain dnm1, hits give low values 0.993 | locus YLL026W, hits give low values 0.988 | locus YLL041C, strain sdh2, hits give low values 0.983 | locus YLR027C, strain aat2, hits give low values 1.01 | locus YLR113W, strain HOG1, hits give low values 0.973 | locus YLR221C, strain rsa3, hits give low values 1.04 | locus YLR258W, strain gsy2, hits give low values 0.972 | locus YLR262C, strain YPT6 (second series), hits give low values 0.98 | locus YLR320W, strain mms22, hits give low values 1.04 | locus YLR342W, strain FKS1, hits give low values 0.995 | locus YLR357W, strain rsc2, hits give low values 1 | locus YLR370C, strain arc18, hits give low values 1.02 | locus YLR384C, strain iki3, hits give low values 1.01 | locus YML120C, strain ndi1, hits give low values 0.988 | locus YMR058W, strain fet3, hits give low values 1 | locus YMR125W, strain sto1, hits give low values 0.92 | locus YMR129W, hits give low values 0.993 | locus YMR205C, strain PFK2, hits give low values 0.969 | locus YMR231W, strain pep5, hits give low values 1 | locus YNL071W, strain lat1, hits give low values 0.988 | locus YNL183C, strain NPR1, hits give low values 0.897 | locus YNL209W, strain ssb2, hits give low values 0.99 | locus YNL248C, strain rpa49, hits give low values 1.04 | locus YNL322C, strain KRE1 (second series), hits give low values 1.01 | locus YNR049C, strain mso1, hits give low values 0.982 | locus YOR001W, strain rrp6, hits give low values 1.02 | locus YOR070C, strain gyp1, hits give low values 0.998 | locus YOR080W, strain dia2, hits give low values 1.01 | locus YOR083W, strain WHI5, hits give low values 0.964 | locus YOR106W, strain vam3, hits give low values 0.939 | locus YOR231W, strain MKK1, hits give low values 0.973 | locus YOR265W, strain rbl2, hits give low values 1 | locus YOR270C, strain vph1, hits give low values 1.03 | locus YOR290C, strain snf2, hits give low values 0.919 | locus YPL051W, strain arl3, hits give low values 1.02 | locus YPL078C, strain atp4, hits give low values 0.935 | locus YPL106C, strain sse1, hits give low values 1.01 | locus YPL240C, strain hsp82, hits give low values 0.998 | locus YPL256C, strain CLN2, hits give low values 0.956
